Screening results deposited in PubChem by University of Kansas High Throughput Screening Laboratory.
Only some compounds are listed: those with a hit (about 3.5% of all), similar ones and a draw of the others.
Pf apPOL inh – Pf-apPOL DNA polymerase inhibition; inhibition, % at 10 µM; Recombinant Pf-apPOL, molecular beacon fluorescence, 1.5 h; hit rate 0.25% among 210,000
mHTT-CaM PPI inh – disrupts binding of mutant huntingtin to calmodulin. inhibition, % at 15 µM. hit rate 3.6% among 190,000. P42858. AlphaScreen His-mHTT/GST-CaM binding, luminescence;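 also: 0% = both proteins with DMSO and 100% = one protein alone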
Starred values were filed as active, the others as inactive; / = no result shown. Rule as the data show it: active = inhibition above about 50%; inactive = the rest.

SMILES	Pf apPOL inh	mHTT-CaM PPI inh
CCn1cc(C2=CCN(C(=O)Nc3cc(Cl)ccc3C)CC2)c2cccnc21	-7	16
O=C1OC(c2cccc(F)c2)=N/C1=C\c1ccc(-c2ccccc2[N+](=O)[O-])o1	-3	33
O=C1CCCc2oc3ccc(NS(=O)(=O)c4cc([N+](=O)[O-])ccc4Cl)cc3c21	10	27
O=C(CSc1nc2ccccc2[nH]1)Nc1ccccc1Cl	4	-2
Cc1sc(NC(=O)c2c(F)cccc2F)c(C(N)=O)c1-c1ccc(C(C)(C)C)cc1	2	-2
CC(C)=CCC/C(C)=C/CC(C)(C)CNCCN1CCNCC1	-5	85*
COc1ccc(/C=C2\C=C(c3ccccc3)N(c3ccc(F)cc3)C2=O)cc1	5	53*
Cc1cccc(NC(=O)c2ccc([N+](=O)[O-])cc2Cl)c1	-2	16
NC(=O)c1c(Nc2ccc3c(c2)OCO3)sc(C(=O)c2ccc(Cl)cc2)c1N	-4	56*
O=c1[nH]c2ccc(Br)cc2c(=O)n1C1CCCCC1	-3	52*
CC1CCCCN1CCNS(=O)(=O)c1cc(Br)cc2c1N(C(=O)C1CC1)CC2 (centres undefined)	3	9
Clc1nc(NCCN2CCOCC2)nc(NCc2ccccc2)n1	-1	-6
C=CCOc1c(Br)cc(/C=C2\C(=O)ON=C2C)cc1OC	-2	21
COc1ccc(C2SCC3C(=O)N(c4ccccc4)C(=S)N32)cc1O (centres undefined)	-5	100*
COc1ccc(C(=O)N2CCc3cn(C)c4cccc(c34)C2)cc1F	-3	32
CC(=O)N1CCC2(CC1)N=C(c1ccc(C)cc1C)CC(c1cc(Cl)ccc1O)N2 (centres undefined)	-5	88*
Cc1cc(C)cc(S(=O)(=O)N2CCN(CCc3cn(C)c4ncccc34)CC2)c1	1	43
Cc1cccc(NC(=O)C2CCc3nc(N4CCCC4)ncc3C2)c1C (centres undefined)	6	-10
O=C(c1ccc(Cl)s1)N1CC2CC1CC2NS(=O)(=O)c1ccccc1 (centres undefined)	-4	1
Cc1cccc(-n2c(CN3CCN(C(=O)NCc4ccco4)CC3)nc3cccnc32)c1	3	18
O=C1[C@H]2CCC=C[C@H]2[C@H](c2cccc(Br)c2)N1Cc1ccccc1	1	66*
CC(=O)c1ccc(-c2ccc([C@H]3[C@@H]4C=CCC[C@@]4(C)C(=O)N3Cc3ccccc3)c(F)c2)cc1	-6	14
CCN1C(=O)/C(=c2/sc3nc4ccccc4n3c2=O)c2ccccc21	6	-3
COc1ccc(-c2csc(Nc3ccccn3)n2)cc1OC	-5	50
CC(C)c1nnc(C2CCN(C(=O)c3c[nH]c4ccccc34)CC2)o1	-11	-15
SMILES	Pf apPOL inh	mHTT-CaM PPI inh
O=C1OC(/C=C/c2ccc([N+](=O)[O-])cc2)=NC/1=C\c1cccc(Br)c1	0	0
CCOc1ccc(NC(=O)c2c(NCc3ccccn3)sc3c2CCC3)cc1	-15	59*
COc1ccc(C2=NN(C(=O)CN3CCCCC3)C(c3ccccc3F)C2)cc1 (centres undefined)	-8	69*
O=C(Nc1cc(Cl)ccc1F)C1CCN(c2nnc3ccccn23)CC1	-7	1
COc1cc(C2=N/C(=C\c3cccc(Cl)c3Cl)C(=O)O2)cc(OC)c1OC	-1	-3
CCC(CO)NCC(O)CN1c2ccccc2Sc2ccccc21 (centres undefined)	-1	10
CCCCN1C(=O)CN(C2CCCCC2)C(=O)C1c1ccc(OCCC)c(OC)c1 (centres undefined)	-10	53*
COc1ccc(Cl)cc1C(=O)Nc1sc2c(c1C(N)=O)CCCCC2	2	15
Cc1ccccc1CS(=O)(=O)CCC(=O)NCc1cccnc1	-17	-13
COc1cccc(CNc2ccc3c(c2)ncn3C2CCCCC2)c1OC	0	41
O=[N+]([O-])c1ccc2c(c1)C1C=CCC1C(C1CC=CCC1)N2 (centres undefined)	/	39
COc1ccc(/C=C2\SC(=O)N(c3ccccc3OC)C2=O)cc1	-4	4
CN1CCN(C(C(=O)NC2CCCCC2)c2cc3c(cc2[N+](=O)[O-])OCO3)CC1 (centres undefined)	-2	2
COc1ccc(-c2c(C)c3ccc(OCC(=O)OC(C)(C)C)cc3oc2=O)cc1	-12	-43
Cc1ccc2c(c1)c1cccc3c1n2CCN3CCC(N)=O	-4	69*
O=[N+]([O-])c1ccc(N2CCN(c3cccc(C(F)(F)F)c3)CC2)s1	-1	38
Cc1ccc(-c2nnc(C)c(N3CCC(C)CC3)n2)cc1	0	82*
CC(C)(C)C(=O)NC(Nc1ccc([N+](=O)[O-])cc1)C(Cl)(Cl)Cl (centres undefined)	16	12
Cc1ccc2nc(/C(C#N)=C/c3ccc(O)c([N+](=O)[O-])c3)[nH]c2c1	0	59*
CC(=O)c1cccc(NC(=O)N2CCCC3(C2)Nc2ccccc2NC3=NC(C)(C)C)c1 (centres undefined)	4	27
O=C(Nc1ccccc1Cl)N1CCC(c2cnn(-c3cccc(F)c3)c2)CC1	-4	-34
CCOc1cc(C2C(C#N)=C(N)Oc3n[nH]c(-c4ccccc4)c32)ccc1O (centres undefined)	-2	28
O=C(CC(NCc1ccco1)C(=O)O)Nc1cc(Cl)ccc1O (centres undefined)	1	5
CC1CCCCN1c1nc(Cl)nc(N2CCCCC2C)n1 (centres undefined)	8	100*
CCN(C)c1nc(-c2cccc(F)c2F)c2c(N)n(-c3cccc(F)c3)nc2n1	-2	35
SMILES	Pf apPOL inh	mHTT-CaM PPI inh
O=C(Nc1ccc(-c2cnco2)cc1)C1CC1	-8	/
O=C(CN1CCN(CC(=O)c2ccco2)CC1)NCc1ccccc1Cl	-8	-1
CCOc1ccc(C(=O)Nc2ccc(Nc3ccc(-n4cccn4)nn3)cc2)cc1OCC	-7	88*
Cc1ccc2nc(NC(=O)CSc3ccc(-c4ccco4)nn3)sc2c1	74*	85*
Cc1ccc2c(NCc3ccc(F)cc3)c(-c3nc(C(C)C)no3)cnc2n1	-7	-6
COc1ccc(-n2nnnc2CNC(=O)Cc2ccc([N+](=O)[O-])cc2)cc1	-3	-6
N#CCC(=O)c1ccc([N+](=O)[O-])cc1	6	98*
CCOC(=O)CC[C@@H]1CC[C@]2(CCCN(S(=O)(=O)c3ccccc3)C2)O1	-4	-4
O=C(NCCN1CCOCC1)C1CC(c2ccccc2F)=NO1 (centres undefined)	0	-8
O=[N+]([O-])c1cc2c(cc1C=Nc1ccc(O)c(-c3nc4ccccc4[nH]3)c1)OCO2	4	65*
CC(=O)N1CCC2(CC1)N=C(c1ccc3c(c1)OCO3)CC(c1cc(Cl)ccc1O)N2 (centres undefined)	1	79*
O=C(CN1C(=O)/C(=C/c2ccc(Cl)cc2)Sc2ccccc21)NCc1ccccn1	-2	54*
Cc1ccc(N2CCN(C(=O)CN3CCc4ccccc4C3C(=O)N3CCCC3)CC2)cc1 (centres undefined)	-2	37
CC1CN(CC(O)COCC23CC4CC(CC(C4)C2)C3)CC(C)O1 (centres undefined)	-1	2
O=C(NCCc1cccs1)C1Cc2ccccc2N2CCN(c3ccccc3)CC12 (centres undefined)	-4	95*
CC1CCN(c2ncc3c(n2)CCC(C(=O)NCc2ccncc2)C3)CC1 (centres undefined)	-4	-6
O=C(NCC(O)c1ccc(C(F)(F)F)cc1)C(c1ccccc1)c1ccccc1 (centres undefined)	-6	86*
